Results: PubChem BioAssay (NCI)
Where “and” joins values, the source holds several entries; their conditions need not be identical. Equal values may be shown once. The panel holds about 79,000 compounds, 15% with a hit somewhere; the sample as a whole holds those more often. Some structures have more than one record in an assay (separate samples or runs), and their calls can disagree. Calls of active or inactive are those of the source. Rule as the data show it: active = growth inhibition above about 70%; inactive = the rest.

Test: NCI Yeast Anticancer Drug Screen. Data for the sgs1 mgt1 strain (AID 161);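 also: 0% = growth of cultures given vehicle only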
Settings: S. cerevisiae sgs1 mgt1 strain, at 50.0 µM (retest, dose inferred, filed as 5.0), stronger effect = higher value
Procedure, shortened: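 Genetically altered yeast, compound exposure, growth inhibition relative to vehicle.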

With `COC1=C(OC)C(=O)C(Sc2ccc3ccccc3c2)=CC1=O` as the compound, how does the growth inhibition read?
The growth inhibition was 80% (active).

Which growth inhibition does the source give for `COc1nc2c(c(=O)n1C)N=C(c1ccccc1)[C@H](C(CC(=O)c1ccccc1)c1ccccc1)C(c1ccccc1)N2` (stereo partly drawn) here?
The growth inhibition was 35% (inactive).

For `Cc1cc(-c2cc(C)c(O)c(C(C)(C)C)c2)cc(C(C)(C)C)c1O`, which growth inhibition is on record?
The growth inhibition was 45% (inactive) and 90% (active).

With `Nc1cc(N)c(N=Nc2cccc3c(S(=O)(=O)O)cccc23)cc1N=Nc1cc([N+](=O)[O-])ccc1O` as the compound, how does the growth inhibition read?
The growth inhibition was 84% (active).

Which growth inhibition does the source give for `Brc1ccccc1-c1ncc(-c2ccccc2)o1` here?
The growth inhibition was 61% (inactive).

With `COc1cc(C2SCC(=O)N2c2ccc(-c3ccc(-n4c(-c5ccccc5)nc5ccccc5c4=O)cc3)cc2)ccc1O` (stereo not drawn) as the compound, how does the growth inhibition read?
The growth inhibition was 31% (inactive).

With `Nc1ncnc2c1ncn2C1OC(CO)CC1O` (stereo not drawn) as the compound, how does the growth inhibition read?
The growth inhibition was 89% (active) and 90% (active).

Which growth inhibition does the source give for `COc1cc(CSc2ccc(O)cc2)cc(O)c1O` here?
Its growth inhibition is 30% (inactive).

For `CCOC(=O)C1N=[N+](c2ccccc2)C(=O)/C1=C\n1c(=S)[nH]c2ccc([N+](=O)[O-])cc21` (stereo not drawn), which growth inhibition is on record?
The growth inhibition was 63% (inactive).

For `CNC(=O)OCc1c(COC(=O)NC)c2n(c1C)-c1ccc(OC)cc1CCC2`, which growth inhibition is on record?
Its growth inhibition is 99% (active).

Which growth inhibition does the source give for `O=C(NNc1ccccc1)c1ccc(Cl)c(Cl)c1` here?
Its growth inhibition is 19% (inactive).

Which growth inhibition does the source give for `Cc1ccc(CC2(OCCN(C)C)CCC(C(C)(C)C)CC2)cc1` (stereo not drawn) here?
Its growth inhibition is 85% (active) and 91% (active).

For `C[C@]12CC[C@H](O)CC1=CC[C@@H]1C2CC[C@]2(C)C(=O)NC(=O)CC12` (stereo partly drawn), which growth inhibition is on record?
The growth inhibition was 94% (active).

With `CCCC/C=C/C(C)(C(=O)OCC)C(=O)OCC` as the compound, how does the growth inhibition read?
Its growth inhibition is 51% (inactive).

With `CCc1c(Cl)c(C)cc(O)c1Cl` as the compound, how does the growth inhibition read?
The growth inhibition was 46% (inactive).

Which growth inhibition does the source give for `O=C(/C=C(/c1ccccc1)N1CCCCC1)c1ccccc1` here?
Its growth inhibition is 94% (active).

Which growth inhibition does the source give for `CCCC(=O)Oc1ccc(/C=N/NC(N)=S)nc1` here?
The growth inhibition was 25% (inactive).

With `CCc1nc2ccc(NCCN(C)C)c3c(=O)c4ccccc4n1c23` as the compound, how does the growth inhibition read?
The growth inhibition was 28% (inactive).

Which growth inhibition does the source give for `Cc1sc2ccc3ccccc3c2[n+]1C` here?
Its growth inhibition is 20% (inactive) and 4% (inactive).

With `Cc1ccc(Cl)cc1NC(=O)OCCN(C)C(=O)Nc1cc(Cl)ccc1C` as the compound, how does the growth inhibition read?
The growth inhibition was 32% (inactive).

For `Cc1nc2ccccc2nc1NNc1ccccc1`, which growth inhibition is on record?
Its growth inhibition is 32% (inactive).

Same assay, conditions: S. cerevisiae sgs1 mgt1 strain, at 50.0 µM, stronger effect = higher value

Which growth inhibition does the source give for `CN(C)c1ccc(C2CC(C)(O)Oc3cc4c(cc32)OCO4)cc1` (stereo not drawn) here?
Its growth inhibition is 34.7% (inactive).

With `O=P(NC1CCCCC1)(OCc1ccccc1)OCc1ccccc1` as the compound, how does the growth inhibition read?
The growth inhibition was 42.3% (inactive).

For `COc1oc(C(=O)NC2CCCCC2)c(-c2ccc(Cl)cc2)c1S(=O)(=O)c1ccccc1`, which growth inhibition is on record?
The growth inhibition was 78.2% (active).

Which growth inhibition does the source give for `C[Si](C)(C)/C=C/CCNC(C#N)c1ccccc1` (stereo not drawn) here?
The growth inhibition was 92.7% (active).

Which growth inhibition does the source give for `CCOc1ccc(NC(=O)C2=C(C)NC(C)=C(C(=O)Nc3ccc(OCC)cc3)C2c2cccc([N+](=O)[O-])c2)cc1` here?
Its growth inhibition is 27.1% (inactive).

For `CN(C)CCOC1(Cc2ccc(F)cc2)CCC(C(C)(C)C)CC1` (stereo not drawn), which growth inhibition is on record?
The growth inhibition was 92.8% (active) and 99.1% (active).

For `CC1(C)CC(=O)C(/C=N/c2nc(-c3ccccc3)cs2)=C(O)C1`, which growth inhibition is on record?
The growth inhibition was 94.2% (active).

Which growth inhibition does the source give for `CC(=O)Nc1ccc2c(c1)Cc1cc(N=C3C=CC(=O)O3)ccc1-2` here?
Its growth inhibition is 49.1% (inactive).

With `O=C1C=C(Cl)C(=O)C(c2ccc(Cl)cc2)=C1` as the compound, how does the growth inhibition read?
Its growth inhibition is 93.5% (active).

For `CNCCCNc1c2ccccc2nc2cccc([N+](=O)[O-])c12`, which growth inhibition is on record?
The growth inhibition was 91.2% (active).

Which growth inhibition does the source give for `CCCCCCCCCCCC(O)S(=O)(=O)O` (stereo not drawn) here?
Its growth inhibition is 0.05% (inactive).

For `CC(C)OC(=O)c1ccc(CCc2cc(O)c(Br)cc2O)cc1`, which growth inhibition is on record?
The growth inhibition was 88.5% (active).

With `CCc1cc(O)c(Cl)c(C)c1Cl` as the compound, how does the growth inhibition read?
The growth inhibition was 45.5% (inactive).

With `C(=Nc1ccc(-c2cc(-c3ccccc3)nc3ccc4ccccc4c23)cc1)c1ccccc1` as the compound, how does the growth inhibition read?
The growth inhibition was 55.2% (inactive).

Which growth inhibition does the source give for `CSc1nc(C)c(CCOC(C)=O)c(N=P(c2ccccc2)(c2ccccc2)c2ccccc2)n1` here?
The growth inhibition was 96.5% (active).

With `CS(=O)(=O)SCc1ccc([N+](=O)[O-])cc1` as the compound, how does the growth inhibition read?
Its growth inhibition is 98.1% (active).

With `COC1=C(OC)C(=O)C(Sc2ccc3ccccc3c2)=CC1=O` as the compound, how does the growth inhibition read?
The growth inhibition was 91.8% (active).

Which growth inhibition does the source give for `COc1nc2c(c(=O)n1C)N=C(c1ccccc1)[C@H](C(CC(=O)c1ccccc1)c1ccccc1)C(c1ccccc1)N2` (stereo partly drawn) here?
Its growth inhibition is 53.7% (inactive).

With `Cc1cc(-c2cc(C)c(O)c(C(C)(C)C)c2)cc(C(C)(C)C)c1O` as the compound, how does the growth inhibition read?
The growth inhibition was 66.3% (inactive) and 80.8% (active).

Which growth inhibition does the source give for `Nc1cc(N)c(N=Nc2cccc3c(S(=O)(=O)O)cccc23)cc1N=Nc1cc([N+](=O)[O-])ccc1O` here?
The growth inhibition was 26.4% (inactive).

Which growth inhibition does the source give for `Brc1ccccc1-c1ncc(-c2ccccc2)o1` here?
Its growth inhibition is 71.4% (active).

With `COc1cc(C2SCC(=O)N2c2ccc(-c3ccc(-n4c(-c5ccccc5)nc5ccccc5c4=O)cc3)cc2)ccc1O` (stereo not drawn) as the compound, how does the growth inhibition read?
The growth inhibition was 65% (inactive).

Which growth inhibition does the source give for `Nc1ncnc2c1ncn2C1OC(CO)CC1O` (stereo not drawn) here?
The growth inhibition was 87.5% (active) and 2.25% (inactive) and 72.8% (active).

Which growth inhibition does the source give for `COc1cc(CSc2ccc(O)cc2)cc(O)c1O` here?
The growth inhibition was 74.7% (active).

With `CCOC(=O)C1N=[N+](c2ccccc2)C(=O)/C1=C\n1c(=S)[nH]c2ccc([N+](=O)[O-])cc21` (stereo not drawn) as the compound, how does the growth inhibition read?
The growth inhibition was 19.9% (inactive).

Which growth inhibition does the source give for `CNC(=O)OCc1c(COC(=O)NC)c2n(c1C)-c1ccc(OC)cc1CCC2` here?
Its growth inhibition is 90% (active).

Which growth inhibition does the source give for `O=C(NNc1ccccc1)c1ccc(Cl)c(Cl)c1` here?
The growth inhibition was 44.2% (inactive).

Which growth inhibition does the source give for `Cc1ccc(CC2(OCCN(C)C)CCC(C(C)(C)C)CC2)cc1` (stereo not drawn) here?
The growth inhibition was 98.7% (active) and 99.4% (active).

Which growth inhibition does the source give for `C[C@]12CC[C@H](O)CC1=CC[C@@H]1C2CC[C@]2(C)C(=O)NC(=O)CC12` (stereo partly drawn) here?
Its growth inhibition is 91.8% (active).

Which growth inhibition does the source give for `CCCC/C=C/C(C)(C(=O)OCC)C(=O)OCC` here?
The growth inhibition was 37.6% (inactive).

Which growth inhibition does the source give for `CCc1c(Cl)c(C)cc(O)c1Cl` here?
The growth inhibition was 86.2% (active).

With `O=C(/C=C(/c1ccccc1)N1CCCCC1)c1ccccc1` as the compound, how does the growth inhibition read?
Its growth inhibition is 82.1% (active).

Which growth inhibition does the source give for `CCCC(=O)Oc1ccc(/C=N/NC(N)=S)nc1` here?
The growth inhibition was 28.4% (inactive).

With `CCc1nc2ccc(NCCN(C)C)c3c(=O)c4ccccc4n1c23` as the compound, how does the growth inhibition read?
Its growth inhibition is 19.6% (inactive).

Which growth inhibition does the source give for `Cc1sc2ccc3ccccc3c2[n+]1C` here?
The growth inhibition was 89.2% (active) and 97.3% (active).

For `Cc1ccc(Cl)cc1NC(=O)OCCN(C)C(=O)Nc1cc(Cl)ccc1C`, which growth inhibition is on record?
The growth inhibition was 37.6% (inactive).

For `Cc1nc2ccccc2nc1NNc1ccccc1`, which growth inhibition is on record?
The growth inhibition was 36% (inactive).
